Rows were chosen to be rich in hits. Some 1.9% of all compounds tested hit in one or more screens of this group.
RXFP1 agonist = agonists of human relaxin receptor RXFP1. HEK293T-RXFP1 cAMP TR-FRET, 30 min; response scale: percent of porcine relaxin response, buffer zero. Potency, µM (highest dose often 57.5 µM), inactives show at the highest dose activation, most hits filed as activators. 370,000 compounds, 0.3% hits. AID 2676; further: potency means the concentration at half of the fitted maximal effect; on the % scale 0 is the no-effect control and ±100 the full control effect; nearly all actives have a fitted effect of over 60% in size
Target sequence (Q9HBX9 whole entry, looked up): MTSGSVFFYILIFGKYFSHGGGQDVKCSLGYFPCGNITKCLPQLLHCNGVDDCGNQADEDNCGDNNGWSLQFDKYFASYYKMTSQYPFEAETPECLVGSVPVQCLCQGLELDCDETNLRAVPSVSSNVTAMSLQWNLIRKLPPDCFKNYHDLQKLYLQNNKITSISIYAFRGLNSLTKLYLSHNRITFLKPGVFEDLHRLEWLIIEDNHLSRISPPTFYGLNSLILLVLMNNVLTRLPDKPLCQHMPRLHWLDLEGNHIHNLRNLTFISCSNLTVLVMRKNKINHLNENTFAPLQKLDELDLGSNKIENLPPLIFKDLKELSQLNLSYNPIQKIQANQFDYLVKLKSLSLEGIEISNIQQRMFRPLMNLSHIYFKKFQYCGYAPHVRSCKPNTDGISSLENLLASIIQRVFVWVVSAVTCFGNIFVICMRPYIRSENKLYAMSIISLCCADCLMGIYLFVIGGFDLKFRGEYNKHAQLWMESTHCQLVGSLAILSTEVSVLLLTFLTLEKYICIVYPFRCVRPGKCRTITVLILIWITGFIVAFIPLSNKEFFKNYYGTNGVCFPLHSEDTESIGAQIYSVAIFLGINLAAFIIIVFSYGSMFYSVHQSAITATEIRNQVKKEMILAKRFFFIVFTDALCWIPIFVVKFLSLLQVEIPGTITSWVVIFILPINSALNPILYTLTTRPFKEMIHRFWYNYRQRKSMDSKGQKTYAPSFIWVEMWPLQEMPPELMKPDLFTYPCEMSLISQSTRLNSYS
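HEK293T cells stably expressing RXFP1 were pretreated with the PDE4 inhibitor Ro 20174, exposed to compounds for 30 min at 37C, lysed, and cAMP was read by TR-FRET. Data normalized to buffer (basal) and 29 nM porcine relaxin (100%).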
IL2 activator = activators of IL-2 | IL-2 activation reporter assay, cell-based qHTS; stimulated with anti-CD3/CD4/CD28 beads; in transgenic mouse T cells | activation, % (series mostly up to about 46 µM) | 360,000 compounds, 0.065% hits | AID 652025; in the data active means activation above about 50%; inconclusive means mostly about 30% to 49%; further: 0% is about no effect
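Unstimulated transgenic mouse T cells, 750 per well, received compound and, after 60 minutes, anti-CD3/anti-CD4 bead plus anti-CD28 stimulation. EGFP and DsRed were quantified after 18 hours.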
BRCA1 expr act = activators of BRCA1 expression. MCF7-BRCA1-FFLuc reporter, luminescence, 48 h; response scale: scaled: vehicle 0%, 10 µM genistein 100%. Potency, µM (top dose mostly 46.1 µM), inactives show at the top dose activation, usual class: activators. 380,000 compounds, 1.1% hits; further: potency means the concentration at half of the fitted maximal effect; nearly all actives have a fitted effect of over 80% in size
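Luminescence from a BRCA1-driven firefly luciferase in MCF7 cells was the read-out, taken 15 min after substrate addition following 48 h compound exposure at 37 °C. Data were normalized to a 10 microM genistein control and DMSO vehicle.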
Giardia killer = Giardia lamblia killing; Giardia lamblia trophozoite viability; activity change, % at 7.66 µM, hits read low; 340,000 compounds, 0.15% hits; in the data active means activity change below about -80%; inconclusive means between about -30% and that limit;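 further: parasites exposed to compound for two days anaerobically before the ATP read; on the % scale 0 is the no-effect control and ±100 the full control effect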
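Each well holds 100 Giardia trophozoites and compound. After two days (48 hrs) at 37 deg C in anaerobic conditions, ATP is quantified by luminescence.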
RXFP1 antag = blocks the human relaxin receptor RXFP1 | Q9HBX9 | HEK293-RXFP1, relaxin-stimulated cAMP HTRF, 30 min; stronger effect = lower value | activity change, negative = inhibition, % at 57.5 µM | 350,000 compounds, 0.59% hits;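 active means activity change of -60% or lower, but not beyond a set lower limit; inconclusive means change between -60% and -40%, or beyond the set limit; inactive means change above -40%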; further: on the % scale 0 is the no-effect control and ±100 the full control effect
NPSR antagonist = blocks cAMP signaling of the human neuropeptide S receptor | Q6W5P4 | CHO-NPSR cells, cAMP TR-FRET, antagonist mode | Potency, µM (doses to about 38.3 µM), for inactives: at the highest dose activity change, negative = inhibition, actives largely listed as inhibitors | 220,000 compounds, 1% hits | AID 1461; further: potency means the concentration at half of the fitted maximal effect; on the % scale 0 is the no-effect control and ±100 the full control effect; nearly all actives have a fitted effect of over 50% in size
* marks the source's active call; other numbers are inactive results; ? = inconclusive; . = not tested or not shown; [ ] = another dose, or the depositor's remark. Unless noted, the call rests on the fitted dose curve; in most records, active means well fitted curve in the direction sought with a large enough effect; inconclusive means small, poorly fitted or top-dose-only effect, or another doubt; inactive means no such curve, though single readings can be large; an effect the other way counts as inactive or inconclusive.

SMILES	RXFP1 agonist	IL2 activator	BRCA1 expr act	Giardia killer	RXFP1 antag	NPSR antagonist
O=C(COC(=O)c1ccc(Cl)c([N+](=O)[O-])c1)NC1CCCC1	3%	-1	-11%	4	-20	.
CC(C)(C)c1ccc(O)c(N=Cc2cccc([N+](=O)[O-])c2)c1	.	.	28%	.	.	.
COC(=O)c1sccc1S(=O)(=O)N(CC(=O)NCc1ccccc1)c1ccc(C)cc1	2%	.	.	.	.	.
Cc1ccc(OCC(=O)c2cc(C)n(-c3cc(C)on3)c2C)c([N+](=O)[O-])n1	2%	0	-80%	-24	-27	.
CCC(=O)Oc1ccc(C/C(=N\O)c2ccc(O)cc2O)o1	-1%	-2	-50%	6	-60*	-28%[46.1 µM]
COc1ccccc1-[n+]1c(C)cc(/C=C2\Sc3ccccc3N2C)cc1C	-3%	11	-39%	-18	-12	6.3µM*
CCCCOC(=O)c1ccc(OC(=O)c2sc3ncn(Cc4ccccc4Cl)c(=O)c3c2C)cc1	13%	.	.	.	3	.
O=C(Nc1ccc2nc(SCC(=O)N3CCOCC3)sc2c1)c1ccc(Cl)cc1	11%	.	.	.	?	.
CC(=O)Nc1ncc([N+](=O)[O-])s1	.	.	.	.	-4	.
Oc1ccc(CN2CCc3ccccc3C2)c2cccnc12	0%	-3	-104%	-7	-5	4µM*
CCN1CCN(c2cc(N3CCc4ccccc4C3)c(F)cc2[N+](=O)[O-])CC1	1%	-1	-81%	0	-115*	28%[46.1 µM]
Cc1ccc(-c2noc(CNC(=O)c3ccc(Br)o3)n2)cc1	0%	.	.	.	-4	.
COc1ccccc1OCc1cc(-c2ccccc2)no1	-1%	-3	2.8µM*	9	1	-5%
COc1cccc(Nc2nc(-c3ccccc3O)nc3ccccc23)c1	?	64*	-40%	4	19	.
COc1ccc2c(c1)[nH]c1c(N3CCN(Cc4ccc5c(c4)OCO5)CC3)ncnc12	-2%	-1	-78%	-2	-13	13µM*
CC(C)=CC(=O)Nc1ccc(Cl)cc1	1%	0	3.2µM*	8	-8	23%
CC[n+]1c(/C=C2\Sc3ccccc3N2C)ccc2cccc(C)c21	?	160*	-76%	-13	-31	10µM*
COc1cccc(CNC(=O)c2oc3c(c2C)-c2nn(Cc4cccc(Cl)c4)cc2CC3)c1OC	14%	.	.	.	?	.
CCc1cc(-c2n[nH]c(=S)n2-c2cccc(C)c2)cs1	-1%	-4	-26%	-4	-3	?
